Experiment [1] addresses Beta-2 adrenergic receptor (Homo sapiens) (UniProt P07550). Kind of experiment: qHTS validation assay of beta-arrestin-biased ligands of beta2-adrenergic receptor (AID 485366). Also: 0% is about no effect. The method, boiled down:
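Agonist activity is measured as luciferase luminescence downstream of beta-arrestin recruitment to recombinant beta2-AR in Tango cells. Exposure lasts 18 hr at 37 degrees C, and curves are categorized by r2, response size and activity.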
On the technique in general: Quantitative high-throughput screening tests each substance at several concentrations.

In experiment [2] the target is ATP-dependent 6-phosphofructokinase (Trypanosoma brucei brucei) (UniProt O15648). As to the kind of experiment: qHTS Validation Assay to Find Inhibitors of T. brucei phosphofructokinase (AID 485368). The method, boiled down:
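Inhibition derived from concentration-response curves of luminescence, ranked by r2, response size and curve class; the underlying reaction used 1.25 nM PFK, 0.1 mM ATP and 0.5 mM F6P, 45 min, room temperature.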

In experiment [3] the target is Thioredoxin reductase 1, cytoplasmic (Rattus norvegicus) (UniProt O89049). Kind of experiment: qHTS Assay for Substrates of Mammalian Selenoprotein Thioredoxin Reductase 1 (TrxR1) (AID 488772).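 Also: series mostly up to about 57 µM; 0% is about no effect; a drop in NADPH fluorescence below the no-compound background marks a TrxR1 substrate.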 The method, boiled down:
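In this dual-purpose format, potential substrates are identified from the first fluorescence read after selenite addition, not from the 8-minute delta. Rat enzyme is preincubated with NADPH and then with compound at ~22 deg C.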

Experiment [4] has the same target. Kind of experiment: qHTS Assay for Inhibitors of Mammalian Selenoprotein Thioredoxin Reductase 1 (TrxR1) (AID 488773).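 Also: drop in NADPH fluorescence over an 8 min run after selenite addition; series mostly up to about 57 µM; % is scaled to controls: 0 for no effect and ±100 for the full control effect; nearly all actives have a fitted effect of over 40% in size.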 The following applies: Potency: inhibition. In outline:
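Inhibition is scored from the loss of NADPH fluorescence between first and last reads of an 8-min kinetic run. Selenite (400 uM) was the substrate, added after 15 min compound preincubation at room temperature.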

The target of experiment [5] is Flap endonuclease 1 (Homo sapiens) (UniProt P39748). As to the kind of experiment: qHTS Validation Assay for the Inhibitors of Human Flap endonuclease 1 (FEN1) (AID 488816). Also: potency is read from the fitted curve at half-maximal effect. The method, boiled down: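 Enzyme reagent 10 nM; cpds pinned; 15 min RT preinc.; substrate 50 nM final; reads t=0 and 15 min; no-enzyme buffer wells as neg. control; normalized data, 4-parameter Hill fit.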

Experiment [6] has as its target M-phase phosphoprotein 8 (Homo sapiens) (UniProt Q99549). Kind of experiment: qHTS Validation Assay for Inhibitors for MPP8 Chromodomain Interactions with Methylated Histone Tails (AID 488949). Also: nearly all actives have a fitted effect of over 55% in size. Also: potency is read from the fitted curve at half-maximal effect. The method, boiled down: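 MPP8 (50 nM) was preincubated with biotinylated H3(1-18)K9me3 peptide (50 nM) in PBS pH 7.4, 0.01% Tween-20 for 30 min at room temperature, then with compounds for 30 min; binding was detected by AlphaScreen.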

The target of experiment [7] is Chromobox protein homolog 1 (Homo sapiens) (UniProt P83916). Kind of experiment: qHTS Validation Assay for Inhibitors of HP1-beta Chromodomain Interactions with Methylated Histone Tails (AID 488953). Also: nearly all actives have a fitted effect of over 50% in size. Also: potency is read from the fitted curve at half-maximal effect. In outline: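 Compounds pinned into a preassembled complex of HP1-beta and trimethyl-K9 histone H3(1-18) biotin peptide (50 nM each; PBS pH 7.4, 0.01% Tween-20). After 30 min, bead-based AlphaScreen detection followed.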

In experiment [8] the target is Methanococcus maripaludis chaperonin (MmCpn) (UniProt Q6LX38). As to the kind of experiment: High-Throughput Screening for Modulators of Cytosolic Chaperonin Activity: MmCpn Primary Screen (AID 488978).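 Also: 50 nM MmCpn enzyme hydrolysing 30 µM ATP at 37 °C; 0% is about no effect.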 The method, boiled down:
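MmCpn (50 nM final) was preincubated with compound 5 min at RT, then 30 uM ATP (final) was added and the reaction ran 10 min at 37C. ADP produced was detected by Transcreener HTRF (ex 320 nm; em 590/665 nm).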

Experiment [9] in a line: Validation screen for small molecules that induce genotoxicity in human embryonic kidney (HEK293T) cells expressing luciferase-tagged ELG1 (AID 493106). Also: 0% is about no effect. In outline:
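In this validation screen, increased ELG1-luciferase signal flags compounds causing genetic stress. HEK293T reporter cells are treated 16 hr (37 °C, 5% CO2), developed with ONE-Glo for 30 min at room temperature, and imaged on a CCD-based reader.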

The target of experiment [10] is ATPase family AAA domain-containing protein 5 (Homo sapiens) (UniProt Q96QE3). As to the kind of experiment: Validation screen for small molecules that inhibit ELG1-dependent DNA repair in human embryonic kidney (HEK293T) cells expressing luciferase-tagged ELG1 (AID 493107).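 Also: cells co-treated with the DNA-damaging agent 5-fluorouridine alongside compound; series mostly up to about 46 µM; % is scaled to controls: 0 for no effect and ±100 for the full control effect; inhibitors lower the ELG1-luciferase luminescence signal; nearly all actives have a fitted effect of over 70% in size.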 The method, boiled down:
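Compounds reducing 5-fluorouridine-driven ELG1-luciferase signal in HEK293T cells were scored; exposure lasted 16 hr at 37 °C with luminescence detected via ONE-Glo.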

A short description of experiment [11]: Nrf2 qHTS screen for inhibitors: Validation (AID 493153; active = well fitted inhibition curve with a large enough effect in the main read-out, with a control signal flat, not every such curve was filed as active). The following applies: Potency: luciferase luminescence; viability change: measured here: cytotoxicity max response. The method, boiled down:
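In this counterscreened reporter format, each well gives two signals: CellTiter-Fluor fluorescence for cytotoxicity and ARE-luciferase luminescence for Nrf2 function. A549 ARE_Fluc cells in 5% FBS OPTI-MEM were exposed to compound titrations for 18-24 h.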

Experiment [12] is described as follows: qHTS for Inhibitors of Cell Surface uPA Generation: Validation Assay (AID 493164).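 Also: RAW 264.7 macrophage cells exposed to compound for 18 h; 0% is about no effect.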 The method, boiled down:
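Compounds are titrated over seven points (2.45 nM–38.3 uM final) onto pre-plated RAW 264.7 cells and incubated for 18 h. Retained intracellular ATP, measured with ATP-Lite, indicates blocked lethal factor entry.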

Experiment [13] addresses D(1A) dopamine receptor (Homo sapiens) (UniProt P21728). Kind of experiment: HTS Assay for Allosteric Agonists of the Human D1 Dopamine Receptor: Primary Screen for Potentiators (AID 488982). Also: 0% is about no effect. The method, boiled down:
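Tetracycline-induced HEK293 Trex D1 cells with forced coupling to calcium, loaded with no-wash calcium dye; kinetic fluorescence read 180 s after compound addition for agonism, then a further 180 s after an EC20 dopamine challenge for potentiation.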

For experiment [14] the target is unchanged. As to the kind of experiment: HTS Assay for Allosteric Agonists of the Human D1 Dopamine Receptor: Primary Screen for Antagonists (AID 488983).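 Also: calcium flux response to an EC80 dopamine challenge measured with no-wash dye; nearly all actives have a fitted effect of over 65% in size.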 Also: potency is read from the fitted curve at half-maximal effect. In outline:
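In this primary screen, compounds are applied to calcium-dye-loaded HEK293 T-REx cells with force-coupled D1 expression induced overnight at 30 C. An EC80 of dopamine follows the 180 s compound phase, and calcium is monitored for a further 180 s.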

Experiment [15] concerns the target ATP-dependent 6-phosphofructokinase (Trypanosoma brucei brucei) (UniProt O15648). As to the kind of experiment: qHTS Assay to Find Inhibitors of T. brucei phosphofructokinase: hit validation (AID 492961).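 Also: luminescence reports ADP formed as PFK phosphorylates fructose-6-phosphate with ATP; series mostly up to about 51 µM; % is scaled to controls: 0 for no effect and ±100 for the full control effect.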 In outline:
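Inhibition of parasite PFK is measured as reduced ADP formation, quantified via luciferase after ATP depletion. Assay used 0.1 mM ATP, 0.5 mM F6P, 1.25 nM enzyme, 45 min incubation.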

The target of experiment [16] is Thyrotropin-releasing hormone receptor (Homo sapiens) (UniProt P34981). Kind of experiment: qHTS for Small Molecule Agonists and Allosteric Enhancers of Human TRH Receptor: Validation Screen for Agonists (AID 493127;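 active = calcium activation more than 3 SD above the typical response in the agonist read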;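 also: intracellular calcium rise by fluo-8 fluorescence before TRH EC20 addition; 0% is about no effect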). Particulars: TRH receptor agonist cell assay; at 2 µM; stronger effect = higher value. In outline: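 Kinetic fluorescence assay of agonist-induced calcium release: overnight-plated TRHR cells, room-temperature fluo-8 loading, baseline then compound addition with per-second reads.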

Experiment [17] is described as follows: Quantitative high throughput screen for delayed death inhibitors of the malarial parasite plastid, 48 hour incubation (AID 488752). Also: nearly all actives have a fitted effect of over 65% in size. Also: potency is read from the fitted curve at half-maximal effect. The method, boiled down: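 Cultures: infected erythrocytes at final 2% hematocrit and 0.1% parasitemia in Albumax-supplemented RPMI. Parasites express integrated firefly luciferase. Incubation with compound lasts 48 h before luminescent detection of remaining reporter activity.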

The target of experiment [18] is Thyrotropin receptor (Homo sapiens) (UniProt P16473). Kind of experiment: qHTS Assay for Antagonists of the Thyroid Stimulating Hormone Receptor (AID 488980). Also: series mostly up to about 58 µM; 0% is about no effect. In outline:
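HEK293 cells transfected with human TSHR, suspended in HEPES-buffered HBSS with 70 uM RO 20-1724, were treated with compounds plus TSH at EC80 (4 nM final). cAMP was measured by competitive HTRF (cryptate anti-cAMP antibody, cAMP-d2 acceptor).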

Molecules are shown by their SMILES. Results filed as inconclusive are left out. Calls of active or inactive are those of the source. Unless noted, calls follow the shape of the dose curve; as a rule, active = well fitted curve in the direction sought with a large enough effect; inconclusive = small, poorly fitted or top-dose-only effect, or another doubt; inactive = no such curve, though single readings can be large; an effect the other way counts as inactive or inconclusive.

Thioredoxin reductase 1, cytoplasmic (Rattus norvegicus), sequence (O89049 whole entry, looked up): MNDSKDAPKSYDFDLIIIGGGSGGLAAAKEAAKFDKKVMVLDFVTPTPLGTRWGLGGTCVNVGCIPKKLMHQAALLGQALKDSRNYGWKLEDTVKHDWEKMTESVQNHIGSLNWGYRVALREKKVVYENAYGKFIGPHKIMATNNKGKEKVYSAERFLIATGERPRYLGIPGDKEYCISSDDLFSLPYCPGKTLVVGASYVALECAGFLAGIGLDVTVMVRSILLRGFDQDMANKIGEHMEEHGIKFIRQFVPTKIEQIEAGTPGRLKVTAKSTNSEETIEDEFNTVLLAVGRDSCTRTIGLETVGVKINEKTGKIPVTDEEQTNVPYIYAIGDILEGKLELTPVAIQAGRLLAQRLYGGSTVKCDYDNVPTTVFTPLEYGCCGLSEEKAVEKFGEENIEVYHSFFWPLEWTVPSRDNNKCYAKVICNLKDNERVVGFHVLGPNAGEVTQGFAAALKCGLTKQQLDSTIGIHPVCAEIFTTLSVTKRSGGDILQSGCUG
Beta-2 adrenergic receptor (Homo sapiens), sequence (P07550 whole entry, looked up): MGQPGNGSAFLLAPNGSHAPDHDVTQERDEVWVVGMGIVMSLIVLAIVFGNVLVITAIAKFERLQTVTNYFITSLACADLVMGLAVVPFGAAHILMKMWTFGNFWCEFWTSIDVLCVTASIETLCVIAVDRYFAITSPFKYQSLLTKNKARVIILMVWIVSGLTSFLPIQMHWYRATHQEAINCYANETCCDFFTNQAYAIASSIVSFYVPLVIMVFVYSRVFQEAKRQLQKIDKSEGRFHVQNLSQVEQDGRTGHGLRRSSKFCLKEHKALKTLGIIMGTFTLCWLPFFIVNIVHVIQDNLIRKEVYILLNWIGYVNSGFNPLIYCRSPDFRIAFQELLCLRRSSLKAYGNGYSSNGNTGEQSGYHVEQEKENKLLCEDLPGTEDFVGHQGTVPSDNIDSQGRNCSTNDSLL
Methanococcus maripaludis chaperonin (MmCpn), sequence (Q6LX38 1-543): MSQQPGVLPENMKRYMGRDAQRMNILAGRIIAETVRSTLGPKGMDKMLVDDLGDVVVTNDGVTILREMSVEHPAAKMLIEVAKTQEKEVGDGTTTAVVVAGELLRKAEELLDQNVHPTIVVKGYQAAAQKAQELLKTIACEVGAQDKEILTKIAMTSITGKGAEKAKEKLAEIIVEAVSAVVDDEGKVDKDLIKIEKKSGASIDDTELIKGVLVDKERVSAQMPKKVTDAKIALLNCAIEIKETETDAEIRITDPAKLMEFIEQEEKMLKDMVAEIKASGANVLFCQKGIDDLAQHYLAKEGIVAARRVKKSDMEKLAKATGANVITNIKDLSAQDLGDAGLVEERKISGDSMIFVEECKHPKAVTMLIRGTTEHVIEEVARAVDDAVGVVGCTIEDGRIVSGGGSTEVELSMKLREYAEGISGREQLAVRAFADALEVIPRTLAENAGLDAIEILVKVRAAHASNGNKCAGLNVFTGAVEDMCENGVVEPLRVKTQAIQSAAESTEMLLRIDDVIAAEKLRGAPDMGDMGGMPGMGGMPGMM
Flap endonuclease 1 (Homo sapiens), sequence (P39748 whole entry, looked up): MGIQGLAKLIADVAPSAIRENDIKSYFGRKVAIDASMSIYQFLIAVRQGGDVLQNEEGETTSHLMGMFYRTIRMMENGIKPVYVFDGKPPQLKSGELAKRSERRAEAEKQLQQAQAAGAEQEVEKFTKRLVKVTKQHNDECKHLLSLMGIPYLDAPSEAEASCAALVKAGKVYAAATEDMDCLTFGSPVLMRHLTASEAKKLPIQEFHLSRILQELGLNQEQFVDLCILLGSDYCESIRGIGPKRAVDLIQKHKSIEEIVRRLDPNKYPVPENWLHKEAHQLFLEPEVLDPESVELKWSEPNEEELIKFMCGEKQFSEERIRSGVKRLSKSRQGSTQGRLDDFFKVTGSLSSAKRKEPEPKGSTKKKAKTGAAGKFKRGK
D(1A) dopamine receptor (Homo sapiens), sequence (P21728 whole entry, looked up): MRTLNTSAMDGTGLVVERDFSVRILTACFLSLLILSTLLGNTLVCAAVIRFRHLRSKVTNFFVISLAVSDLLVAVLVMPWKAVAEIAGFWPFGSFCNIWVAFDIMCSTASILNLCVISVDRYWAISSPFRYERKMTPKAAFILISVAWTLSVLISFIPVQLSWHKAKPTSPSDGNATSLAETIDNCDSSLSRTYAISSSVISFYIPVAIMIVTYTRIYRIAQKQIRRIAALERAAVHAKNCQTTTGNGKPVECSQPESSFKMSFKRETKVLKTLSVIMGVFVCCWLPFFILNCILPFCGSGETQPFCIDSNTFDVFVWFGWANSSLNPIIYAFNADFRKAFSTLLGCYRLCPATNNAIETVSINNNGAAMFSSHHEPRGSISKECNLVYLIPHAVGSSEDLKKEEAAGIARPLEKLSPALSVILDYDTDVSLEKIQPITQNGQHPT
ATP-dependent 6-phosphofructokinase (Trypanosoma brucei brucei), sequence (O15648 whole entry, looked up): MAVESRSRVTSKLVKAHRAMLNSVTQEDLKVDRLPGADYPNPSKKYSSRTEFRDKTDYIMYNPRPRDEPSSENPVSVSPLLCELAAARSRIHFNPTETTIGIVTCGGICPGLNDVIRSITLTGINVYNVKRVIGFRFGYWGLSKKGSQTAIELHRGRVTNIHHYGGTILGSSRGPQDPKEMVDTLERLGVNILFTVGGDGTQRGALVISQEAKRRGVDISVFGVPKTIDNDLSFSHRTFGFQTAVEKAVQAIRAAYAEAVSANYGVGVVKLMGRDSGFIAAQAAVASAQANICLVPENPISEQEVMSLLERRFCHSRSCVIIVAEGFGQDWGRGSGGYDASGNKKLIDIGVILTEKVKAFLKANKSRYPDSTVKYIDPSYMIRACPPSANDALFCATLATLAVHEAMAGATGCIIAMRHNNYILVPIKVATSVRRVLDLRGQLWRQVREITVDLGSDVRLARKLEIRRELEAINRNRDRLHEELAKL
Thyrotropin receptor (Homo sapiens), sequence (P16473 whole entry, looked up): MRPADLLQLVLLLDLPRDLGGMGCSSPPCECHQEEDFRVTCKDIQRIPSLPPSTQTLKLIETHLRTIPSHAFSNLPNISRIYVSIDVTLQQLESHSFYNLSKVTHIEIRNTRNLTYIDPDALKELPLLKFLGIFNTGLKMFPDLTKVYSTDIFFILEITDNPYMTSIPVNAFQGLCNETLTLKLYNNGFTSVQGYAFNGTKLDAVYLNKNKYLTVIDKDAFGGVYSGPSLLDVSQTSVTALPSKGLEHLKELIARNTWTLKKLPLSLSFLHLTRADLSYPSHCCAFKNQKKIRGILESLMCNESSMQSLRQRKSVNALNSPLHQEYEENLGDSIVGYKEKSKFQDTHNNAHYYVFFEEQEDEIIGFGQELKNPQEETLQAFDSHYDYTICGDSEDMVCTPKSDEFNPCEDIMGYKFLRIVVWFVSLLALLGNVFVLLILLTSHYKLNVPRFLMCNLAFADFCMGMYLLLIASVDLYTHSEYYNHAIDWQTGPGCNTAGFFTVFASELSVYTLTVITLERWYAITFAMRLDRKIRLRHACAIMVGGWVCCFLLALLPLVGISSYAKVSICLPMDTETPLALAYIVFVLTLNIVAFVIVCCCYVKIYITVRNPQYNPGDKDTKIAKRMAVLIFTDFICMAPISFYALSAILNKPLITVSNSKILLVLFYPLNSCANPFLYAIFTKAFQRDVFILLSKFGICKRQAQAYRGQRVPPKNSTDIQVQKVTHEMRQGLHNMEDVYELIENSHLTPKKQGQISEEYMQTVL
Thyrotropin-releasing hormone receptor (Homo sapiens), sequence (P34981 whole entry, looked up): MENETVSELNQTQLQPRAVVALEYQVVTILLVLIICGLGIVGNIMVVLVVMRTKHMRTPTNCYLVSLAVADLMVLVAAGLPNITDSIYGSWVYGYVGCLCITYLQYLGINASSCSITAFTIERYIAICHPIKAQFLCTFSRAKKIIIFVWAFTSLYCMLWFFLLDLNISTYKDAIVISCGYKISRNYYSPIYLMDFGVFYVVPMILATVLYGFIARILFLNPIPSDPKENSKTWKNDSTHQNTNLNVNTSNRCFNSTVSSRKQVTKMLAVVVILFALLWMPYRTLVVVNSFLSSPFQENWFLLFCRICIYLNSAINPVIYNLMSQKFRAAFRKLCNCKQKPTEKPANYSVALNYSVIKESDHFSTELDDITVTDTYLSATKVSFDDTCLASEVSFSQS
M-phase phosphoprotein 8 (Homo sapiens), sequence (Q99549 whole entry, looked up): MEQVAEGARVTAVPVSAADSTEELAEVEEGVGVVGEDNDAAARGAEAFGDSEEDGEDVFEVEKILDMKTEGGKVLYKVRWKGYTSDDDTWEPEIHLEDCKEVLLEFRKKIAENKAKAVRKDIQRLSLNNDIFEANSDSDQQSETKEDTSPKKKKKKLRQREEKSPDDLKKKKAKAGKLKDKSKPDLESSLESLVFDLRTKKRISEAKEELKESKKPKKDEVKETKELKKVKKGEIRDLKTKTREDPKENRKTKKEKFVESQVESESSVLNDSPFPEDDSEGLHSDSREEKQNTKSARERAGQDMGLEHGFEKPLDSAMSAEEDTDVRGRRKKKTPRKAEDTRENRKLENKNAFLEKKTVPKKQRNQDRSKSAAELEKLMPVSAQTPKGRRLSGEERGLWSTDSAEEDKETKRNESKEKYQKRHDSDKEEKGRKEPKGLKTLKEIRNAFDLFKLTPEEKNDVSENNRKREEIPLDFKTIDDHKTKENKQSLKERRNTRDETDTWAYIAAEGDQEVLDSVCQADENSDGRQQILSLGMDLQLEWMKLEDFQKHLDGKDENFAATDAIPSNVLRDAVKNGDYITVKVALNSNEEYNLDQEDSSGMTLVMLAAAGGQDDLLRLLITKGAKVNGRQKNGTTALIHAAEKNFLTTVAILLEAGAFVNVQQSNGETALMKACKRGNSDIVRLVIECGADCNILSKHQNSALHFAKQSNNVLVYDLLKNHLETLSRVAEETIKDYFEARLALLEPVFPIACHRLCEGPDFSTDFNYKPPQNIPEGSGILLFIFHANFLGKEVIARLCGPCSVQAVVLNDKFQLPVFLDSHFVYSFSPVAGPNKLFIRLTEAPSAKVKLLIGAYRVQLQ
Chromobox protein homolog 1 (Homo sapiens), sequence (P83916 whole entry, looked up): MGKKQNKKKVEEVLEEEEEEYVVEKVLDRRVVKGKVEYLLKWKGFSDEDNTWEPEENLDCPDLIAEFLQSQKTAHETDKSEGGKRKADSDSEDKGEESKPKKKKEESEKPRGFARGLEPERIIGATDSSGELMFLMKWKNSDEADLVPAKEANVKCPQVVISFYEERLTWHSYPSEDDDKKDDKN

Regarding `CC(C)(C)[C@]1(O)CCN2C[C@H]3c4ccccc4CCc4cccc(c43)[C@@H]2C1`, the call in [1], in experiment [3], in [10] and in experiment [12] was inactive. Also, the Potency result in experiment [2], in [4], in experiment [5], in [6], in experiment [7] and in [8] was “inactive” throughout. The Potency entry in [9] and in experiment [11] was “inactive” each time. The viability change in [11] was -7.91%.
Take `CSc1ccc2c(c1)C(N1CCN(C)CC1)Cc1ccccc1S2` (stereo not drawn): the compound was called inactive in [1], in experiment [3], in experiment [13] and in experiment [12]. Besides, the Potency result in [2], in experiment [4], in [5], in experiment [8], in experiment [15] and in [9] was “inactive” in each case. In experiment [11], the Potency entry is “inactive”. Moreover, the figures for the Potency in experiment [6], in experiment [7] and in [14] were 44.7 µM (active), 39.8 µM (active) and 0.316 µM (active), respectively. The activation in [16] was 5.38% (inactive). Further, the viability change in experiment [11] is -13.4%.
Take `Cc1cc(N)c2ccccc2[n+]1CCCCCCCCCC[n+]1c(C)cc(N)c2ccccc21`: the compound was called inactive in experiment [1], in experiment [3], in [18], in experiment [13] and in experiment [12]. In addition, the Potency in experiment [17] was 0.37 µM (active); in experiment [5] it was 21.2 µM (active); in experiment [6] it was 50.1 µM (active). Besides, the Potency entry in experiment [4], in experiment [8], in [15] and in experiment [9] was “inactive” in each case. In addition, the activation in experiment [16] was 0.812% (inactive).
Regarding `CNC(=O)Oc1ccc2c(c1)[C@]1(C)CCN(C)[C@@H]1N2C`, the result in experiment [1], in [3], in experiment [18], in experiment [13], in [10] and in experiment [12] was inactive. For the same compound, the Potency result in experiment [17], in [4], in experiment [5], in experiment [7], in experiment [8] and in experiment [14] was “inactive” throughout. Besides, the Potency result in [9] and in experiment [11] was “inactive” each time. The activation in [16] is 1% (inactive). Further, the viability change in experiment [11] came to 11.7%.
On to `CCN(CC)CCNC(=O)c1cc(Cl)c(N)cc1OC`, for which the compound was classed as inactive in experiment [1], in experiment [3], in [18], in experiment [13], in experiment [10] and in experiment [12]. Further, the Potency entry in experiment [2], in [17], in [4], in experiment [5], in experiment [6] and in [7] was “inactive” each time. The Potency entry in experiment [8], in experiment [9] and in experiment [11] was “inactive” throughout. The activation in experiment [16] was 1.31% (inactive). In addition, the viability change in experiment [11] is -1.22%.
Consider `CN(C)CCC=C1c2ccccc2CCc2ccccc21`, for which the compound was classed as inactive in experiment [1], in [3], in experiment [18], in [10] and in experiment [12]. For the same compound, the Potency entry in experiment [2], in experiment [4], in experiment [5], in experiment [8], in experiment [9] and in [11] was “inactive” throughout. In [16], the activation was 1.31% (inactive). The viability change in [11] came to 9.1%.
Regarding `CC(C)C(=O)c1c(C(C)C)nn2ccccc12`, the call in experiment [1], in experiment [3], in [13], in [10] and in experiment [12] was inactive. In addition, the Potency result in [2], in experiment [17], in experiment [4], in [5], in experiment [6] and in [7] was “inactive” throughout. For the same compound, the Potency entry in experiment [8], in experiment [14] and in experiment [9] was “inactive” in each case. Besides, the activation in experiment [16] was -4.94% (inactive).

The values above are taken from PubChem BioAssay (NCATS).
